Bioassay records from PubChem.
TDP1 inh: qHTS Assay for Inhibitors of Tyrosyl-DNA Phosphodiesterase (TDP1) | Tyrosyl-DNA phosphodiesterase 1 (Homo sapiens), Q9NUW8 | recombinant TDP1, AlphaScreen DNA substrate cleavage | Potency, µM (series often up to 130 µM), for inactives: at the top dose activity change, negative = inhibition, hits mostly inhibitors | 350,000 compounds, 0.28% hits; also: nearly all actives have a fitted effect of over 40% in size
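Tdp1 1 nM final; 15 min RT w/ cpd; substrate 15 nM, 5 min; beads 10 ug/ml, 10 min; AlphaScreen read. Neg ctrl: no enzyme.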
GCN5L2 inh: qHTS Assay for Inhibitors of GCN5L2; Histone acetyltransferase KAT2A (Homo sapiens), Q92830; GCN5L2 HAT assay, ThioGlo1 CoA-SH fluorescence; Potency, µM (titrated, usually from 58.9 µM), for inactives: at the top dose activity change, negative = inhibition, hits mostly inhibitors; 390,000 compounds, 0.21% hits
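Titration-based screen in which CoA formation is detected via maleimide probe ThioGlo1 (50uM) turning fluorescent on thiol reaction; substrates H3(1-25) 75uM and acetyl-CoA 70uM, GCN5L2 20nM, 20 min incubation at room temperature.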
TDP1 cell CPT: qHTS for Inhibitors of human tyrosyl-DNA phosphodiesterase 1 (TDP1): qHTS in cells in presence of CPT; chicken DT40 Tdp1-/-;hTDP1 cells + 20 nM CPT, ATP luminescence, 48 h; Potency, µM (doses to about 46.2 µM), for the others: at the highest dose activity change, negative = growth inhibition, most hits filed as inhibitors; 420,000 compounds, 12% hits; AID 686979, 2013; also: nearly all actives have a fitted effect of over 55% in size
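Cell growth measured by CellTiter-Glo luminescence after a minimum 48 h, 37 C compound exposure with 20 nM CPT in Tdp1-knockout DT40 cells stably expressing hTDP1, seeded 400/well; qHTS titration format.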
DT40 TDP1 no CPT: qHTS for Inhibitors of human tyrosyl-DNA phosphodiesterase 1 (TDP1): qHTS in cells in absence of CPT; 420,000 compounds, 15% hits; DT40 Tdp1-/- hTDP1 cells, no CPT, ATP luminescence, 48 h; Potency, µM (top dose mostly 46.2 µM), without a hit: at the highest dose activity change, negative = growth inhibition, actives largely listed as inhibitors; also: nearly all actives have a fitted effect of over 55% in size
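Chicken DT40 Tdp1-/- cells complemented with human TDP1, screened without camptothecin (DMSO vehicle only), 400 cells/well. Compounds pin-transferred, cells incubated at 37 °C for at least 48 hr. Growth read as ATP-dependent luminescence (CellTiter-Glo, 30 min at RT).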
VDR inhibitor: Inhibitors of the vitamin D receptor (VDR): qHTS. Potency, µM, for inactives: max response, negative = inhibition, usual class: inhibitors. 400,000 compounds, 0.93% hits. VDR-SRC2-3 peptide fluorescence polarization, 2 h. AID 504847, 2011. Vitamin D3 receptor (Homo sapiens), P11473
Target sequence (P11473 whole entry, looked up): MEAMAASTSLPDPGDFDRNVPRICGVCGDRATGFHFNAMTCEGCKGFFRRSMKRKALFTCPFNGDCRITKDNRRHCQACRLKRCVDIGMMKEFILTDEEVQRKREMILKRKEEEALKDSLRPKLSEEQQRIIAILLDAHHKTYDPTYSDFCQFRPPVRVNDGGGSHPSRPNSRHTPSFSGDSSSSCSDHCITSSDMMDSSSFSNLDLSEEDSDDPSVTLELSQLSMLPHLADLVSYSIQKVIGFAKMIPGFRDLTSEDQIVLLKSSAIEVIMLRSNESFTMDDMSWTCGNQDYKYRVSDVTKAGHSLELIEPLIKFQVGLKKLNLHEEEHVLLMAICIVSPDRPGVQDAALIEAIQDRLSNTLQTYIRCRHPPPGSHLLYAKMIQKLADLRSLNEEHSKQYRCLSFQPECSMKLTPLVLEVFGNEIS
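VDR–SRC2-3 interaction, FP format. Cmpds 23 nl via pintool, brief spin, 2 h ambient incubation.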
PLK1 PBD block: qHTS for Inhibitors of PLK1-PDB (polo-like kinase 1 - polo-box domain): Primary Screen. Serine/threonine-protein kinase PLK1 (Homo sapiens), P53350. 360,000 compounds, 2.8% hits. AID 720504, 2013. Plk1 PBD binding of FITC phosphopeptide, fluorescence polarization. Potency, µM, for inactives: max response, negative = inhibition, hits mostly inhibitors; also: series mostly up to about 57 µM; nearly all actives have a fitted effect of over 65% in size
Numbers without * were called inactive; ? = inconclusive; nt = no result given; [ ] = remark or other dose. In the library only some 18% were active in any assay of this set; here they are far more common. Calls follow the shape of the dose curve; as a rule, active = well fitted curve in the direction sought with a large enough effect; inconclusive = small, poorly fitted or top-dose-only effect, or another doubt; inactive = no such curve, though single readings can be large; an effect the other way counts as inactive or inconclusive. % is scaled to controls: 0 for no effect and ±100 for the full control effect; potency is read from the fitted curve at half-maximal effect.

SMILES	TDP1 inh	GCN5L2 inh	TDP1 cell CPT	DT40 TDP1 no CPT	VDR inhibitor	PLK1 PBD block
O=C(CNc1cccc(S(=O)(=O)N2CCCCC2)c1)Nc1cccc(F)c1	-7%	-1%	-27%	?	?	-9%
CC(=O)NNC(=S)NC(=O)c1ccc(C)cc1	nt	-1%	1%	-8%	-12%	3%
CC1Cc2cc(S(=O)(=O)N(C)c3ccc(Br)cc3)ccc2N1C(=O)C1CC1 (stereo not drawn)	3%	-23%	23µM*	23µM*	1%	nt
Clc1ccc(Cl)c(OCCCCN2CCNCC2)c1	7%	0%	5.8µM*	?	21%	3%
Oc1ccc(N=Nc2n[nH]c(-c3ccc(Cl)cc3)n2)cc1	13%	0%	?	16µM*	3%	-6%
COc1cccc2[nH]c3c(N4CCc5ccccc5C4)ncnc3c12	nt	1%	?	21µM*	-6%	-3%
COc1ccc(C2Nc3ccc(Cl)cc3C(=O)N2Cc2ccccc2)cc1COc1ccc(NC(C)=O)cc1 (stereo not drawn)	-14%	nt	nt	nt	nt	nt
COc1ccccc1C(=O)Nc1cccc(OCc2cc(=O)n3c(C)csc3n2)c1	4%	-15%	16µM*	23µM*	-10%	nt
COc1ccc2cc(S(=O)(=O)NCc3cccnc3)ccc2c1	nt	-7%	?	8.2µM*	-15%	-12%
CC(=NNC(=O)c1ccncc1)c1cc(Cl)ccc1Cl	nt	nt	-13%	-25%	-3%	1%
Cc1cc(/C=N/NC(=O)Cn2c3ccccc3c(=O)c3ccccc32)c(C)n1-c1ccc(Cl)cc1	5%	-8%	?	29µM*	1%	-9%
COc1ccccc1-c1cnc(C(O)c2cc(C)c(OC)c(C)c2)[nH]1 (stereo not drawn)	nt	nt	23µM*	23µM*	nt	0%
COc1ccc(-n2cc(-c3ccccc3)c3c(N4CCOCC4)ncnc32)cc1	5%	-5%	?	18µM*	-25%	-4%
O=C(CN1C(=O)c2cccc3cccc1c23)NCc1cccnc1	0%	32µM*	-2%	-20%	2%	-9%
O=P(CCCO)(Cc1ccccc1)Cc1ccccc1	0%	0%	0%	-2%	-8%	-10%
COc1ccc(CCNC(=O)c2cc3c(=O)n4ccccc4nc3n(CCCN3CCOCC3)c2=N)cc1	3%	-5%	?	?	2%	-1%
CC(C)=CCC[C@H](C)C[C@@H]1Cc2[nH][nH]c(=O)c2[C@@H](c2ccc(F)cc2)O1	nt	nt	?	?	nt	-19%
CCCCN(CCCC)C(=O)/C=C/c1cccc([N+](=O)[O-])c1	3%	-21%	?	16µM*	-12%	-5%
CCCCC(=O)Nc1sc2c(c1C#N)CC(C)(C)OC2	0%	2%	?	?	79µM*	27µM*
CCC[C@@H]1C=C(C(=O)OCC)[C@H](c2ccccc2)N1S(=O)(=O)c1ccc(C)cc1	nt	nt	5.2µM*	5.2µM*	nt	-14%
O=C(CNS(=O)(=O)c1ccccc1F)NNC(=O)c1ccc(Br)cc1	-3%	-2%	?	-4%	-5%	-17%
CSc1ccc(CN2CCN(C(C)C)C(CCO)C2)cc1 (stereo not drawn)	nt	-23%	3%	0%	-12%	-3%
Cc1nc(NC(=O)c2ccc(Cl)cc2)sc1-c1csc(Nc2cccc(F)c2)n1	9%	-7%	nt	nt	nt	nt
CCc1noc(C)c1C(=O)OC(C)C(=O)c1c(C)[nH]c2ccccc12 (stereo not drawn)	0%	-8%	16µM*	?	-25%	0%
CC1CCN(C(=O)CSc2nc3ccccc3nc2Cc2ccccc2)CC1	-11%	-10%	15µM*	10µM*	1%	nt
SMILES	TDP1 inh	GCN5L2 inh	TDP1 cell CPT	DT40 TDP1 no CPT	VDR inhibitor	PLK1 PBD block
Cc1ccc(CN(C(=O)Cn2nnc3ccccc32)C(C(=O)NCc2ccco2)c2cccs2)cc1 (stereo not drawn)	7%	-6%	?	23µM*	-2%	-3%
COCCNC(=O)CSc1nnc2[nH]c(=O)cc(C)n12	-10%	3%	28%	-12%	16%	nt
C=CCNC(=S)N(CC=C)C1CCS(=O)(=O)C1 (stereo not drawn)	-1%	-1%	4%	-19%	5%	-5%
O=C(NCC1CCCO1)c1c[nH]c2ccc(S(=O)(=O)Nc3ccc(F)cc3F)cc2c1=O (stereo not drawn)	nt	-5%	-15%	-2%	-9%	nt
O=C(CSc1ccccn1)N1CCNC1=O	-1%	1%	26%	4%	5%	1%
CC(=O)Nc1ccc(OS(=O)(=O)c2ccc([N+](=O)[O-])cc2)cc1	0%	?	18µM*	16µM*	?	-2%
COCC(=O)N1CCC2(CCCN(C(c3ccccc3)c3ccccc3)C2)CC1	nt	10%	8%	?	-22%	nt
CCOc1ccc2nc(NC(=O)c3ccco3)sc2c1	-20%	-8%	?	?	2%	-2%
CC(=O)c1ccc(NC(=S)N2CCN(c3ccccn3)CC2)cc1	nt	1%	?	?	5%	4%
O=[N+]([O-])c1ccc(S(=O)(=O)Nc2ccc(-c3ccccc3)cc2)cc1	nt	nt	?	13µM*	nt	-14%
Cc1c(NC(=O)c2ccc(N3CCC(C)CC3)c([N+](=O)[O-])c2)cccc1-c1nc2ccccc2o1	2%	5%	?	?	-7%	nt
CCNc1ncc2nc(-c3cc(F)cc(F)c3)c(=O)n(CCOC)c2n1	nt	-21%	-15%	-5%	-22%	nt
C/C(=N\NC(=O)c1ccc2nc[nH]c2c1)c1ccc([N+](=O)[O-])cc1	79µM*	-5%	nt	nt	nt	nt
